# Results as given in paper PMC7862700, “An all-to-all approach to the identification of sequence-specific readers for epigenetic DNA modifications on cytosine”.
# Legend:
# Assay in all cases: DAPPL (digital affinity profiling via proximity ligation, sequencing); 10 mM Tris-HCl pH 7.5, 50 mM NaCl, 1 mM DTT, 4% glycerol, room temperature, 30 min; GST-TFs on glutathione beads, 16-mer random dsDNA library, 0.1% formaldehyde crosslink after washing; high values mean tight binding
# Conditions in all cases: protein: recombinant; tags: N-terminal GST; dsDNA, one strand shown
# [1] = molecular target: T1, FLI1 (Homo sapiens, UniProt Q01543 1-452)
# T1 sequence: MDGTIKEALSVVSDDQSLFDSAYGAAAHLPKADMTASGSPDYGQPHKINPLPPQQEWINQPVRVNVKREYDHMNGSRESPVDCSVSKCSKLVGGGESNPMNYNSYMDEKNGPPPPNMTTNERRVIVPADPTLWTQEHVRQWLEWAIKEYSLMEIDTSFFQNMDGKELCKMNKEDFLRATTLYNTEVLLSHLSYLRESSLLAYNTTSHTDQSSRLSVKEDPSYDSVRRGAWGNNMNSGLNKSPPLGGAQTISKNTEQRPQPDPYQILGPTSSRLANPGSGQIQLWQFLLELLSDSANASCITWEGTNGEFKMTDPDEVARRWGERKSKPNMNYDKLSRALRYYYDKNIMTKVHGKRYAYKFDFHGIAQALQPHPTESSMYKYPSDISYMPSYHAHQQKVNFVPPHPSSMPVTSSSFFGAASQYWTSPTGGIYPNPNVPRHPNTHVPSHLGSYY
# Summary of the method: (§1)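 Binding signal is each hexamer's read frequency for a factor divided by its frequency in the tag-only sample. The factors were GST-fused human transcription factors from yeast, captured on glutathione beads, DNA-barcoded and pooled with that sample. Pools were incubated with 200 nmole of a random double-stranded 16-mer DNA library in Tris/NaCl/DTT/glycerol buffer at room temperature for 30 min, then washed, crosslinked with 0.1% formaldehyde, proximity-ligated with BsaI/T4 ligase (1 h, 37 °C), PCR-amplified and sequenced on an Illumina NextSeq500.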
# [2] = molecular target: T2, ELK1 (Homo sapiens, UniProt P19419 1-428)
# T2 sequence: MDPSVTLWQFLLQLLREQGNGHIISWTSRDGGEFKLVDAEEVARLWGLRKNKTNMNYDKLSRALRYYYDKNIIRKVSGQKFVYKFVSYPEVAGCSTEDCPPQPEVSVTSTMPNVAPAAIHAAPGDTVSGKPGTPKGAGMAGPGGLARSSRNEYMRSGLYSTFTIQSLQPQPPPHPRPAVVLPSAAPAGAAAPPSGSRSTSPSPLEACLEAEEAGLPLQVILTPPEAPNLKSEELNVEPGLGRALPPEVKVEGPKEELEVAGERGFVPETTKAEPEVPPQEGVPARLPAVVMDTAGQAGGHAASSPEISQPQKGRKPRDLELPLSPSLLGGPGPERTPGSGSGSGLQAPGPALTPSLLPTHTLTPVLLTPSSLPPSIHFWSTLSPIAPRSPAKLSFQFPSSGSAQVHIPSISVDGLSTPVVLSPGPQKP
# Summary of the method: as §1
# [3] = molecular target: T3, ERG (Homo sapiens, UniProt P11308 1-479)
# T3 sequence: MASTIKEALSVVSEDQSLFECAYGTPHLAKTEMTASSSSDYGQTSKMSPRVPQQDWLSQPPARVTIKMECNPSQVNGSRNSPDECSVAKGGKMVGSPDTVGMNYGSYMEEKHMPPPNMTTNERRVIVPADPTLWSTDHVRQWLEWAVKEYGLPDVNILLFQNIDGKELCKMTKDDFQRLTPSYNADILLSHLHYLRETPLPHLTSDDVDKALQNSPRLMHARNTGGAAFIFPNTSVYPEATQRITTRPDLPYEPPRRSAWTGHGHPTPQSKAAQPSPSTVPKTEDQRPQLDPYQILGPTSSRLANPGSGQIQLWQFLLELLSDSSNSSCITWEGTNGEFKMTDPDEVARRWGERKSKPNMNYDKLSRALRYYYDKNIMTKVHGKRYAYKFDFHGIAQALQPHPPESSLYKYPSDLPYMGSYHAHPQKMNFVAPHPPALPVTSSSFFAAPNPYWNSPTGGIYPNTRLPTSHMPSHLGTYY
# Summary of the method: as §1
# [4] = molecular target: ELF1 (Homo sapiens, UniProt P32519 1-619)
# Sequence of ELF1 (P32519 whole entry): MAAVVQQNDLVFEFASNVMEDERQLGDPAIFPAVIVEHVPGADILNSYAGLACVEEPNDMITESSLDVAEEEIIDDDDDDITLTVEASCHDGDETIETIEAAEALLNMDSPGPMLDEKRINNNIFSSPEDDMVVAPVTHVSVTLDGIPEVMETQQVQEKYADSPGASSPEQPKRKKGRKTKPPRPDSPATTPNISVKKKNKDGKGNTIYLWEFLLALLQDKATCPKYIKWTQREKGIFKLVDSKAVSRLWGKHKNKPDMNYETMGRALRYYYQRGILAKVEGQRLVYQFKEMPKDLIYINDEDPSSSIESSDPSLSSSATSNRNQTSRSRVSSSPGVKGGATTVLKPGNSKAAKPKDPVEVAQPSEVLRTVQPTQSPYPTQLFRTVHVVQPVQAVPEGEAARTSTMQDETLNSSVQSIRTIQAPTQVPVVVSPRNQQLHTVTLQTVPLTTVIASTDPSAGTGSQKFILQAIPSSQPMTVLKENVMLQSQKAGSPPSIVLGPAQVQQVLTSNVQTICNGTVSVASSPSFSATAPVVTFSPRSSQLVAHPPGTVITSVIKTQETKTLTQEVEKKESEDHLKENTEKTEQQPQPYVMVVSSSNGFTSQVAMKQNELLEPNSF
# Summary of the method: as §1
# [5] = molecular target: T4, EHF (Homo sapiens, UniProt Q9NZC4 1-300)
# T4 sequence: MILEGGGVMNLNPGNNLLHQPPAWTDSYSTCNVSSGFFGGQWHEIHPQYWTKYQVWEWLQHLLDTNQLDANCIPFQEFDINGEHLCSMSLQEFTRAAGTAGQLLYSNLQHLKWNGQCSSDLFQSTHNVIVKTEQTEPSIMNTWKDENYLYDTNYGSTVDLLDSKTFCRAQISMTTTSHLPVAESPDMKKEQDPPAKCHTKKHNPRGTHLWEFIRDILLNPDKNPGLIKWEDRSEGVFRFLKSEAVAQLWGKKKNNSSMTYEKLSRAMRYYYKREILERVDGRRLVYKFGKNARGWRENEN
# Summary of the method: as §1
# [6] = molecular target: SPI1 (Homo sapiens, UniProt P17947 1-270)
# Summary of the method: as §1
# [7] = molecular target: SPIB (Homo sapiens, UniProt Q01892 1-262)
# Sequence of SPIB (Q01892 whole entry): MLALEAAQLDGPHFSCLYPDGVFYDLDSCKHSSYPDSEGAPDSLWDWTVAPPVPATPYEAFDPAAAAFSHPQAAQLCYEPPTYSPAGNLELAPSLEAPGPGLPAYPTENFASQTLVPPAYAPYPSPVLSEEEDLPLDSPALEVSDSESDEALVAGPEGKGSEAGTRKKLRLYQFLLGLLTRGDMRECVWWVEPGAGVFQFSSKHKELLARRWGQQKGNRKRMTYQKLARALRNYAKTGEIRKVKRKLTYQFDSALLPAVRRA
# Summary of the method: as §1
# [8] = molecular target: T5, ELK3 (Homo sapiens, UniProt P41970 1-407)
# T5 sequence: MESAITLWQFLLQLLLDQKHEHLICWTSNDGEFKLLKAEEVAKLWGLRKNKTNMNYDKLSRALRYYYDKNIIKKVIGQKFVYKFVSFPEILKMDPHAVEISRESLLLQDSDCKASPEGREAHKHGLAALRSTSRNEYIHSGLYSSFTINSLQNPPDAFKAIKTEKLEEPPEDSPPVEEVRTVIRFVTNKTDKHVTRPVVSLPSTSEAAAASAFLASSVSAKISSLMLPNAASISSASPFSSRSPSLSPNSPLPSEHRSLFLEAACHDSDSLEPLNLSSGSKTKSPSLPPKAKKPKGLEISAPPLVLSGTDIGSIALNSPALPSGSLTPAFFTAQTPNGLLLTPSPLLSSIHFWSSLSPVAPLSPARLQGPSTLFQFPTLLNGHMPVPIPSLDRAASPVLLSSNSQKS
# Summary of the method: as §1
# [9] = molecular target: T6, SPIC (Homo sapiens, UniProt Q8N5J4 1-248)
# T6 sequence: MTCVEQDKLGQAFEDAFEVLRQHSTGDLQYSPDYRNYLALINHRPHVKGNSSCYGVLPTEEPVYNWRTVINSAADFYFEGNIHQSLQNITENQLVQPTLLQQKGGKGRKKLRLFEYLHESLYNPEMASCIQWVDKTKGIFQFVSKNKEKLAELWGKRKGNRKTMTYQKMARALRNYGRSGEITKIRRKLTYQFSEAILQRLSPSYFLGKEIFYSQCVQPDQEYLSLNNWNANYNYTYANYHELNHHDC
# Summary of the method: as §1
# [10] = molecular target: ELF4 (Homo sapiens, UniProt Q99607 1-663)
# Sequence of ELF4 (Q99607 whole entry): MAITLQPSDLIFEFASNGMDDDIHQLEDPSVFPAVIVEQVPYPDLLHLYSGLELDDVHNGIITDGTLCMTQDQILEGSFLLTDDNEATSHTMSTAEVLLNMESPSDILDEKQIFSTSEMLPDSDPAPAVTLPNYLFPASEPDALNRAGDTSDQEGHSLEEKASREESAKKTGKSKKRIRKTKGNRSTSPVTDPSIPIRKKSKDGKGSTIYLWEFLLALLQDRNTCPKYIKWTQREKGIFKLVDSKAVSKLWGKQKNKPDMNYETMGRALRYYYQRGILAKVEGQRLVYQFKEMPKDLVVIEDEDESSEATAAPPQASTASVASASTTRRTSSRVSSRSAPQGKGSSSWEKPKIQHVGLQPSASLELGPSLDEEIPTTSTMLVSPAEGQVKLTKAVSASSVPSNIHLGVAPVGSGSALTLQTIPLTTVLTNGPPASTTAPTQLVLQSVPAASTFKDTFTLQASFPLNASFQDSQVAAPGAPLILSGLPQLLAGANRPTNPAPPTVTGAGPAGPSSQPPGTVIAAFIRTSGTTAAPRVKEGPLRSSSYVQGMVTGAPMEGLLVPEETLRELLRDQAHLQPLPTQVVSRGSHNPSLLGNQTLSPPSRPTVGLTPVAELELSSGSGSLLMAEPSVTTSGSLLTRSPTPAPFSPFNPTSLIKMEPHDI
# Summary of the method: as §1
# [11] = molecular target: T7, ELK4 (Homo sapiens, UniProt P28324-2 1-405)
# T7 sequence: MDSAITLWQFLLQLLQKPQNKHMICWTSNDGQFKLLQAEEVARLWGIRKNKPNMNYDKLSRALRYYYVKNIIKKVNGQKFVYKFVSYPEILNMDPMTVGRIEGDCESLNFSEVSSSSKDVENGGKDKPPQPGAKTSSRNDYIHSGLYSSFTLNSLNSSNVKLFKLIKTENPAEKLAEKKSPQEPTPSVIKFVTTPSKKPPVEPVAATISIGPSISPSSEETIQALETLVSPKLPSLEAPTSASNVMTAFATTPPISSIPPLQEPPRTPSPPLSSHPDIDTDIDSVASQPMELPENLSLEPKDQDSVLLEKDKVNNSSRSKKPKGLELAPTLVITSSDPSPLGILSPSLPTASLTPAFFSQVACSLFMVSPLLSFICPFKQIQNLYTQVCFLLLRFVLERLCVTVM
# Summary of the method: as §1
# [12] = molecular target: ETV1 (Homo sapiens, UniProt P50549 1-477)
# Sequence of ETV1 (P50549 whole entry): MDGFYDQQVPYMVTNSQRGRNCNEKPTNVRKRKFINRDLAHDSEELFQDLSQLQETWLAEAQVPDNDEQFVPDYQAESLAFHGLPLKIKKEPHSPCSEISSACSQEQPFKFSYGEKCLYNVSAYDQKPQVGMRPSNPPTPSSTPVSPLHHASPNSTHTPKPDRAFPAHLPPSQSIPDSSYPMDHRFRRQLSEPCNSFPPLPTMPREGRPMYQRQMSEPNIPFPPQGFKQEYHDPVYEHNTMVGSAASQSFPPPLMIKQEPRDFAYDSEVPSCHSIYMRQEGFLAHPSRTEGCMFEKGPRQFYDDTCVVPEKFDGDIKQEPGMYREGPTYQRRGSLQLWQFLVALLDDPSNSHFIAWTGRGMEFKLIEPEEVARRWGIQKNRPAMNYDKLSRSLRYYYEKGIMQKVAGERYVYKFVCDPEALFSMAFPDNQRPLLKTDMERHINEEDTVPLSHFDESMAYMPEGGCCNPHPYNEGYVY
# Summary of the method: as §1
# [13] = molecular target: T8, ERF (Homo sapiens, UniProt P50548 1-548)
# T8 sequence: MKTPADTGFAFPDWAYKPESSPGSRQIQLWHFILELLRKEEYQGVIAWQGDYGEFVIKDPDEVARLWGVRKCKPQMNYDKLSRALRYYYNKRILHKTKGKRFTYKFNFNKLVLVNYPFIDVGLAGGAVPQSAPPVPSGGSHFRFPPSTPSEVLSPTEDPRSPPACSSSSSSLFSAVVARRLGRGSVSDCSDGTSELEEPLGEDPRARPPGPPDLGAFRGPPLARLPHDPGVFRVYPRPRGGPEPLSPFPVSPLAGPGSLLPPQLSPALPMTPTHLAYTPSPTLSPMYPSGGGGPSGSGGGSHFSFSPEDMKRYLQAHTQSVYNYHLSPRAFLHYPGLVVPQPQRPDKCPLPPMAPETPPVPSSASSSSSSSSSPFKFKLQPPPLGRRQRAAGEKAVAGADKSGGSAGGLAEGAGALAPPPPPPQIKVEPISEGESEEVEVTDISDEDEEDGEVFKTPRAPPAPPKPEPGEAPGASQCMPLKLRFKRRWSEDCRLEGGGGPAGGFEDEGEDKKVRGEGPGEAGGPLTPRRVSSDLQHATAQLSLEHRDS
# Summary of the method: as §1
# [14] = molecular target: T9, ETV3L (Homo sapiens, UniProt Q6ZN32 1-361)
# T9 sequence: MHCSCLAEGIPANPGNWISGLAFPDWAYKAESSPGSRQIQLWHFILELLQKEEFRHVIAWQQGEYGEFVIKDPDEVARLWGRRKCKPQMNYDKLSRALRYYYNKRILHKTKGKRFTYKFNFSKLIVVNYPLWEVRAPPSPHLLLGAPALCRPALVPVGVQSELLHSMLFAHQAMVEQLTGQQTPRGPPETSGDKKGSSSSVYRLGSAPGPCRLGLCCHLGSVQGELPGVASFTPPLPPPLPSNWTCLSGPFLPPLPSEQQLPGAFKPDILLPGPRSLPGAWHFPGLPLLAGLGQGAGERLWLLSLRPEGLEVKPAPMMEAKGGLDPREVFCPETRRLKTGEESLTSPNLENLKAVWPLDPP
# Summary of the method: as §1
# [15] = molecular target: T10, ETS2 (Homo sapiens, UniProt P15036 1-469)
# T10 sequence: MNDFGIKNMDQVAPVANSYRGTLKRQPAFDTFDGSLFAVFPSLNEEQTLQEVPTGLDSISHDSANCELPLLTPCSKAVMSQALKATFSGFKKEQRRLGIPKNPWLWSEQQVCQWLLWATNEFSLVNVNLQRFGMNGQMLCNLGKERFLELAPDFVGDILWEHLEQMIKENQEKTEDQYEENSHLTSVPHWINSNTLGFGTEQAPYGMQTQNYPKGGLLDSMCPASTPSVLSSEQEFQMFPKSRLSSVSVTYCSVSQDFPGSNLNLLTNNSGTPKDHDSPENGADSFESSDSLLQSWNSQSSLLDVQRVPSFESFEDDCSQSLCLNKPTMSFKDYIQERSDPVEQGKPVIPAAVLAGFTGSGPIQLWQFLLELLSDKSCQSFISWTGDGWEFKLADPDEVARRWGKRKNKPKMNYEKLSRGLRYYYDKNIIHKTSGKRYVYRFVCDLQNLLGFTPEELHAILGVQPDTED
# Summary of the method: as §1
# [16] = molecular target: T11, ELF5 (Homo sapiens, UniProt Q9UKW6-2 1-255)
# T11 sequence: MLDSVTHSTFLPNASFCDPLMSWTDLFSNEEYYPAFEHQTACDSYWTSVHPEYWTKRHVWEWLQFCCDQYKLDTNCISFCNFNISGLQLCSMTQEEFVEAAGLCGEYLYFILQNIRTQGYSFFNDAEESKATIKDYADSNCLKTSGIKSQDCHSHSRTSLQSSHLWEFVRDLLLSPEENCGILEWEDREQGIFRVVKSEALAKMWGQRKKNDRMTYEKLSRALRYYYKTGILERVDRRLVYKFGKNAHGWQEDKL
# Summary of the method: as §1
# [17] = molecular target: ETV6 (Homo sapiens, UniProt P41212 1-452)
# Sequence of ETV6 (P41212 whole entry): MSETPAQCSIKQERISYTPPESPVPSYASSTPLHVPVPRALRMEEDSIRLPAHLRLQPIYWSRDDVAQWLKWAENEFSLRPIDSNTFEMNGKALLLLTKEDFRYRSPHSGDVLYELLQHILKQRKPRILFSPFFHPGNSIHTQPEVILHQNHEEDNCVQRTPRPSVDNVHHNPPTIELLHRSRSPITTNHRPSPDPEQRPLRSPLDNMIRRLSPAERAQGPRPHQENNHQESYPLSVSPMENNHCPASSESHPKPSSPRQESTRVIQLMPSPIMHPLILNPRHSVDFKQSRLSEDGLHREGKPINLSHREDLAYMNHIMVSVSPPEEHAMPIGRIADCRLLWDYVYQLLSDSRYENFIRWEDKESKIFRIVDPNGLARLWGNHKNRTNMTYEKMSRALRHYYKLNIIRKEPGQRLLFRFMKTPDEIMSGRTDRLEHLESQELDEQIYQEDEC
# Summary of the method: as §1
sequence,measurement,setting,value
TGGTTG,binding signal,[1],"1.04 fold enrichment (6-mer frequency, TF over GST control)"
same,binding signal,[2],"1.02 fold enrichment (6-mer frequency, TF over GST control)"
same,binding signal,[3],"1.01 fold enrichment (6-mer frequency, TF over GST control)"
same,binding signal,[4],"1.02 fold enrichment (6-mer frequency, TF over GST control)"
same,binding signal,[5],"1.02 fold enrichment (6-mer frequency, TF over GST control)"
same,binding signal,[6],"1.06 fold enrichment (6-mer frequency, TF over GST control)"
same,binding signal,[7],"1.08 fold enrichment (6-mer frequency, TF over GST control)"
same,binding signal,[8],"1.03 fold enrichment (6-mer frequency, TF over GST control)"
same,binding signal,[9],"1.08 fold enrichment (6-mer frequency, TF over GST control)"
same,binding signal,[10],"1.03 fold enrichment (6-mer frequency, TF over GST control)"
same,binding signal,[11],"1.09 fold enrichment (6-mer frequency, TF over GST control)"
same,binding signal,[12],"1.05 fold enrichment (6-mer frequency, TF over GST control)"
same,binding signal,[13],"1.1 fold enrichment (6-mer frequency, TF over GST control)"
same,binding signal,[14],"1.03 fold enrichment (6-mer frequency, TF over GST control)"
same,binding signal,[15],"1.08 fold enrichment (6-mer frequency, TF over GST control)"
same,binding signal,[16],"1 fold enrichment (6-mer frequency, TF over GST control)"
same,binding signal,[17],"1 fold enrichment (6-mer frequency, TF over GST control)"
